NALP1 yeast inh: inhibitors of NALP1 inflammasome in yeast; S. cerevisiae NALP1/ASC/caspase-1 growth, X-gal OD620, 72 h; inhibition, % at 10 µM; hit rate 0.61% among 280,000; in the data active = inhibition mostly above about 24%, no sharp cut-off; inactive = mostly below about 32%
tim10-1 inh: growth inhibitors of tim10-1 mutant yeast | S. cerevisiae tim10-1 ts strain growth, BacTiter-Glo, 24 h | inhibition, % at 20 µM | hit rate 2.2% among 330,000;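 active = inhibition of at least 40%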;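 also: mutant grown at 25 °C; 0% = DMSO wells with yeast and 100% = wells holding no yeast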
PfHsp90 set2: inhibits growth of yeast expressing Plasmodium falciparum Hsp90; S. cerevisiae expressing PfHsp90, BacTiter-Glo ATP, 48 h; yeast lacking PDR1 and PDR3 efflux regulators; inhibition, % at 9.4 µM; hit rate 0.32% among 310,000; AID 504621;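 active = every replicate shows inhibition above about 80%, whatever the replicate mean, limit read from the data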;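 also: 0% = DMSO neutral controls and 100% = 20 µM radicicol positive controls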
tim23-1 inh: tim23-1 yeast growth inhibition | S. cerevisiae tim23-1 growth, BacTiter-Glo luminescence, 24 h | inhibition, % at 20 µM | hit rate 1.3% among 330,000;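 active = growth inhibition of the mutant yeast at or above 50%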;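 also: temperature-sensitive mutant grown at 25 °C; plate controls were DMSO-treated mutant yeast for no effect and medium wells lacking yeast for full effect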
TIM10 inh: inhibits growth of TIM10 yeast strain. inhibition, % at 10 µM. AID 463195. S. cerevisiae TIM10 strain growth, BacTiter-Glo luminescence, 24 h. hit rate 1.4% among 330,000;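 active = inhibition of 40% or more at the single tested concentration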;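 also: wild-type TIM10 isogenic control strain grown at permissive 25 °C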
SKKanGAS inh: inhibitors of SKKanGAS S. pyogenes growth in kanamycin (SK-promoter or general growth effect); inhibition, % at 7.5 µM; hit rate 1.3% among 300,000; BacTiter-Glo, 6 h;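 active = mean replicate score, as percent of positive control median, at least 50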;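 also: strain carries kanamycin resistance gene driven by streptokinase promoter and grows in 40 µg/ml kanamycin; loss of luminescence reflects streptokinase promoter inhibition or plain growth inhibition; 0% = median of DMSO wells and 100% = positive control at its reference dose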
tim10 confirm: confirmation of TIM10 yeast growth inhibitors. shares compounds with TIM10 inh. S. cerevisiae tim10 strain growth, BacTiter-Glo luminescence, 24 h. inhibition, % at 10 µM. hit rate 63% among 4,600;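 active = inhibition of yeast growth at or above a set limit in either of two replicates at 10 µM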;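 also: this counterscreen used the strain with wild-type TIM10; 0% = yeast with DMSO and 100% = medium wells lacking yeast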
tim23-1 confirm: tim23-1 yeast growth inhibition, confirmed; hit rate 83% among 4,400; S. cerevisiae tim23-1 growth, BacTiter-Glo luminescence, 24 h; inhibition, % at 20 µM; shares compounds with tim23-1 inh;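 active = inhibition above about 39% in either of two replicate wells at 20 µM, limit read from the data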;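 also: temperature-sensitive tim23-1 mutant grown at 25 °C; 0% = DMSO wells with yeast and 100% = medium wells without yeast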
Active calls of the source: *; u = inconclusive; x = no result given. Hits are enriched below; roughly 4.8% of the tested compounds scored in any of these assays.

SMILES	NALP1 yeast inh	tim10-1 inh	PfHsp90 set2	tim23-1 inh	TIM10 inh	SKKanGAS inh	tim10 confirm	tim23-1 confirm
O=c1c(O)c(-c2cc(O)c(O)c(O)c2)oc2cc(O)cc(O)c12	x	-10.8	-1.8	23.0	-20.4	x	x	x
O=C(Nc1ccc(NC(=S)NC(=O)c2cccs2)cc1)c1ccccc1	40.6	-23.4	6.4	1.7	-15.0	4.0	x	x
Cc1ccc(S(=O)(=O)NCCCNS(=O)(=O)c2ccccc2Br)cc1	x	-1.6	4.7	22.1	-19.0	x	x	x
Cc1cc(C)cc(OCC(=O)NCCc2nc3ccccc3[nH]2)c1	4.3	-5.1	-2.3	19.3	-22.3	1.4	x	x
Cc1ccc(O)c(N=Nc2nccs2)c1	x	26.3	112.4*	72.3*	50.1*	x	68.1*	70.8*
O=Cc1ccccc1OCCCOc1cccc2cccnc12	4.9	33.2	-7.1	76.3*	49.5*	0.0	52.4*	78.7*
N#CC1=C(c2ccccc2)/C(=C/c2ccccc2)OC1=O	12.4	33.7	3.0	61.2*	43.7*	56.8*	51.7*	59.0*
S=c1[nH]nc(-c2cc(-c3ccccc3)n[nH]2)n1/N=C/c1ccccc1	x	-2.7	-20.7	-7.2	-10.4	1.0	x	x
S=C(Sc1ccc(Cl)cc1)Sc1ccc(Cl)cc1	x	27.6	x	73.1*	47.4*	37.4	42.4*	76.8*
FC(F)(F)c1cccc(NC(=S)NNC(=S)Nc2ccc(Cl)cc2)c1	x	-23.8	x	64.9*	58.9*	114.7*	73.2*	10.0
CCOC(=O)C1(CCOC)CCN(C(=O)c2ccccc2-c2cccc(C)c2)CC1	6.5	12.8	8.3	24.6	26.3	-0.7	x	x
CC1=NN(c2ccc(C(=O)O)cc2)C(=O)/C1=C/c1ccc(-c2ccccc2F)o1	5.9	37.5	0.6	62.2*	43.5*	-5.1	23.1	39.1*
O=C(CCN1CCOCC1)N/N=C/c1cc(Br)cc(Br)c1O	4.7	36.8	-48.3	62.8*	57.9*	56.5*	50.2*	62.4*
O=C(N/N=C/c1cc(Br)ccc1O)c1ccccc1Cl	59.1*	35.5	-54.2	78.9*	64.9*	68.4*	-34.0	68.8*
Oc1c(Cl)cc(Cl)cc1C=Nc1ccc(N2CCOCC2)cc1	23.9	16.3	-20.6	73.9*	65.7*	4.3	17.5	38.5*
CCOC(=O)c1cnn(-c2nc(-c3ccc(F)cc3)cs2)c1C(F)(F)F	3.1	24.8	-8.8	22.8	45.3*	38.8	25.9	x
COc1ccc(CNc2ncnc3cc(Cl)ccc23)cc1OC	-3.9	x	7.6	x	x	5.6	x	x
N#C/C(=C\c1cccnc1)c1ccccn1	12.6	31.3	1.6	23.1	0.7	-3.7	x	x
Cc1ccc(-c2cnn(-c3cccc(C(F)(F)F)c3)c2N)cc1	2.8	12.9	11.7	9.1	-2.6	4.6	x	x
O=C(Nc1ccc2oc(-c3ccccc3)nc2c1)c1ccco1	74.8	39.2	35.6	51.2*	63.9*	-14.6	-3.5	78.6*
O=[N+]([O-])c1cc2oc3c(c2c(C=NCc2ccccc2)c1O)CCCC3	62.4	33.9	-15.8	77.4*	54.0*	7.2	-0.2	2.2
CC(C)[N+](C)(C)CC(O)CN(c1ccccc1)c1ccccc1 (stereo unspecified)	-4.3	2.5	-21.1	0.3	-15.1	7.7	x	x
CC(C)CNC(=O)c1oc2ccccc2c1COc1ccccc1	36.0	28.8	-9.1	21.9	11.3	18.0	x	x
Oc1ccc(Cl)cc1-c1cc(-c2ccco2)[nH]n1	18.8	37.6	-35.9	71.8*	49.1*	9.5	38.1*	14.8
COc1ccnc(N2CCN(c3cccc(C(F)(F)F)c3)CC2)c1C#N	-1.7	7.7	9.1	6.5	-8.3	-1.1	x	x
SMILES	NALP1 yeast inh	tim10-1 inh	PfHsp90 set2	tim23-1 inh	TIM10 inh	SKKanGAS inh	tim10 confirm	tim23-1 confirm
O=C(CC1Sc2ncnn2C1=O)Nc1ccc(Cl)cc1 (stereo unspecified)	27.0	21.7	x	14.8	17.3	4.1	x	x
CCOC(=O)c1c(-c2ccc(C)o2)csc1NC(=O)CSc1nnc(C)s1	1.8	4.3	10.8	27.5	-11.6	-21.5	x	x
O=C(Nc1ccc(-c2cn3ccccc3n2)cc1)c1cccs1	0.2	-3.7	9.0	62.4*	42.0*	0.8	26.5	71.4*
c1cncc(CNc2ncnc3sc4c(c23)CCCC4)c1	-0.5	0.0	18.3	10.3	-16.7	0.7	x	x
Cc1ccccc1C(=O)N/N=C/c1ccc([N+](=O)[O-])s1	-8.1	32.7	0.1	75.9*	52.1*	10.6	47.1*	66.0*
Cc1ccc(S(=O)(=O)Nc2cccc3cccnc23)c([N+](=O)[O-])c1	-7.1	23.2	x	51.6*	46.0*	u	35.2*	52.5*
O=C(Oc1ccc2c(=O)c(Oc3ccc4ccccc4c3)coc2c1)c1cccnc1	18.9	11.3	-8.3	16.9	20.2	8.5	x	x
Cc1ccc(Cn2ccnc2C(=O)Nc2ccccc2)cc1	-13.8	31.0	10.4	15.5	5.5	13.6	x	x
CCOC(=O)Cn1cc(/C=C/[N+](=O)[O-])c2ccccc21	3.3	20.9	15.1	9.5	25.9	-9.4	x	x
CCOc1ccccc1-c1cc(C(=O)Nc2ccc(C(=O)O)cc2)c2ccccc2n1	13.7	26.3	-30.5	0.6	-4.6	30.7	x	x
Cc1c(C)[n+](=O)c(-c2ccc(F)cc2)c(C)n1[O-]	-29.7	11.3	x	7.1	0.3	-26.0	x	x
O=C(Nc1nc2ccccc2s1)C1c2ccccc2Oc2ccccc21	45.3	36.0	-41.1	51.1*	45.1*	22.8	45.9*	57.5*
O=C(NCC1CCCO1)c1cc(S(=O)(=O)N2CCOCC2)c(Cl)cc1Cl (stereo unspecified)	5.8	16.7	6.4	12.0	5.0	-3.4	x	x
O=C(Nc1ccc(Oc2ccc3ccccc3c2)cc1)c1ccco1	12.5	25.5	-13.6	33.7	43.2*	23.7	35.5*	x
N#Cc1nc(-c2ccccc2F)oc1NCCc1ccccc1	9.8	35.9	-35.4	56.6*	66.3*	5.9	60.7*	77.9*
O=C(CSc1nnc(-c2ccccc2)o1)N1CCN(c2ccccc2)CC1	-38.4	7.4	x	-11.9	-12.1	-6.0	x	x
CCS(=O)(=O)NCC(c1ccco1)N1CCN(c2ccccc2F)CC1 (stereo unspecified)	32.9	10.7	6.3	15.6	13.7	-4.2	x	x
CCc1cccc(CC)c1NC(=O)CSc1nc2ccc(N3C(=O)C4C5C=CC(C5)C4C3=O)cc2s1 (stereo unspecified)	26.2	28.7	17.9	26.3	9.6	-0.7	x	x
COC(=O)c1cc(OC)c(OC)cc1N1C(=O)CCCC1=O	8.6	-3.7	-1.3	1.1	4.6	-1.6	x	x
N#C/C(=C\c1ccc(N2CCOCC2)o1)c1nc2ccccc2[nH]1	16.0	35.9	8.4	53.9*	41.6*	6.2	31.2*	73.8*
O=C(Nc1ccc2nc(-c3ccccc3)[nH]c2c1)c1cccs1	-4.9	-22.4	-26.1	59.4*	46.8*	-5.7	19.9	69.2*

Screening results (PubChem)
